# Reference: PubChem BioAssay (NCATS)
# Where “and” joins values, the source holds several entries; their conditions need not be identical. Identical values can stand only once. Results filed as inconclusive are left out. Values without a mark were called inactive. Calls of active or inactive are those of the source. Calls come from the whole dose curve; as a rule, active = well fitted inhibition curve with a large enough effect; inconclusive = small, poorly fitted or top-dose-only effect; inactive = flat fitted curve, though single readings scatter. Where a SMILES comes first, the peptide text is derived from it. The star is where a group is joined. PhAc = O=C(Cc1ccccc1)*
# Assay: Primary qHTS for inhibitors of nuclear receptor binding SET domain protein 2 (NSD2) in an isogenic RCH-ACV NSD2 p.E1099K mutant (9B) (AID 1645876); note: nearly all actives have a fitted effect of over 70% in size
# Settings: RCH-ACV (leukaemia line) NSD2 E1099K (9B) viability, CellTiter-Glo, 72 h; series mostly up to 44.9 µM; activity change, negative = viability loss: at the top concentration
# % is set by controls: 0 for no effect and ±100 for the full control effect; potency is the fitted concentration of half-maximal effect.
Compound,"activity change, negative = viability loss",outcome,Potency
CCOC(=O)C1=C(N)Oc2ccc(Cl)cc2C1C(C#N)C(=O)OCC (stereo not given),-1.82%,–,–
Cc1ccc(-c2c(-c3nn(C)c4ncnc(N5CCC(N6CCCCC6)C5)c34)cnn2C)cc1 (stereo not given),-4.32%,–,–
O=[N+]([O-])c1cc(Cl)ccc1S(=O)(=O)N1CCN(Cc2ccccc2)CC1,-4.22%,–,–
Fc1ccc(-c2c3cccc(C(F)(F)F)c3nn2Cc2ccc(F)cc2Cl)cc1,2.94%,–,–
CCOC(=O)CNC(=O)[C@@H]1CCCN1C(=O)Cc1ccccc1 (PhAc-Pro-Gly-OEt),2.2%,–,–
NC(=O)c1ccc(F)c2c1C[C@@H](N(C1CCC1)C1CCC1)CO2,–,inactive,–
Cc1oc2nc3c(c(NC(=O)CN4CCCC4=O)c2c1C)CCCC3,–,inactive,–
O=C(Nc1ccccc1)Nc1ccc(-c2ccc(C(=O)C3CCCC3C(=O)O)cc2)cc1 (stereo not given),4.83%,–,–
Cc1ncc(NC(=O)c2ccc(CN3CCN(C)CC3)c(C(F)(F)F)c2)cc1Nc1nccc(-c2cccnc2)n1,–,–,7.28 µM (active) and 5.9 µM (active)
O=C(Nc1ccc(N2CCC(C(=O)N3CCOCC3)CC2)cc1)c1cnc(Oc2ccccc2)nc1,–,inactive,–
CCOC(=O)COc1ccc2c(c1)C[C@@H](NC[C@H](O)c1cccc(Cl)c1)CC2,4.56%,–,–
CC(C)c1c(NC(=O)Nc2ccc(Cl)cc2)c(=O)n(-c2ccccc2)n1C,-12%,–,–
CCOC(=O)CSc1nc2c(sc3ccccc32)c(=O)n1CCCN1CCCC1,-5.82%,–,–
FC(F)(F)c1nnc2c(Sc3ccccc3)nc3ccc(Cl)cc3n12,–,–,4.09 µM (active)
CCNC(=O)C1CC(F)(c2ccc(CN3CCCC3)c(F)c2)C1 (stereo not given),–,inactive,–
